# From PubChem
# DRD3 agonist = agonists of human D3 dopamine receptor; P35462; D3R DiscoveRx beta-arrestin cells, luminescence, 90 min; max activation, %; 410,000 compounds, 0.58% hits; in the data active means max activation above about 30%; further: 0% is about no effect
#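 Agonist-mode cell screen: cells plated at 1500/well and incubated overnight at 37 °C, then exposed to library compounds for 90 min at 37 °C. Detection reagent was added for 30–60 min at room temperature, and luminescence was read.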
# D1 ag = agonists of human D1 dopamine receptor; P21728; HEK293 T-REx D1 cells, calcium flux, agonist mode; activation, % at 2 µM; 360,000 compounds, 1% hits; in the data active means activation above about 30%; further: 0% is about no effect
# Target sequence (P21728 whole entry, looked up): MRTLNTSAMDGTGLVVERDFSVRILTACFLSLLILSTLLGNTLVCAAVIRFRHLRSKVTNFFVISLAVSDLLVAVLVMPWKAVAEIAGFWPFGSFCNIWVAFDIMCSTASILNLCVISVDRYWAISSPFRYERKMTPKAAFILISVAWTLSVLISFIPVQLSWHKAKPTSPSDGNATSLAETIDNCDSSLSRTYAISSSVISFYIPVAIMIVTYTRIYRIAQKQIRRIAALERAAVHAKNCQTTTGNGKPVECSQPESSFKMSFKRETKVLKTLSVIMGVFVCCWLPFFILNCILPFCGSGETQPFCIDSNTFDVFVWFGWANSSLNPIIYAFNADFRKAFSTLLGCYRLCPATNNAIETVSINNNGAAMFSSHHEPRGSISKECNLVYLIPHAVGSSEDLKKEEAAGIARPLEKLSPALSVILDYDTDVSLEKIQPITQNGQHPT
#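 Inducible HEK293 T-REx D1 cells, force-coupled to calcium signalling, were plated at 4000 cells/well with tetracycline and held overnight at 30 C. After no-wash calcium dye loading, compound-evoked calcium rise over 180 s flagged agonists.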
# D1 antagonist = antagonists of human D1 dopamine receptor; P21728; HEK293 TREx D1 cells, calcium flux, dopamine EC80; hits give low values; activity change, negative = inhibition, % at 10 µM; 360,000 compounds, 3.2% hits; AID 504652; in the data active means activity change below about -30%; further: on the % scale 0 is the no-effect control and ±100 the full control effect
#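 Inducible Hek293 Trex D1 cells (tetracycline, overnight, 30 C). Calcium dye 30–90 min RT. Antagonist mode: EC80 dopamine added after 180 s compound read.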
# D1 PAM = potentiators of human D1 dopamine receptor | P21728 | HEK293 TREx D1 cells, calcium flux, dopamine EC20 potentiation | potentiation, % at 10 µM | 360,000 compounds, 0.036% hits; in the data active means potentiation above about 30%; further: 0% is about no effect
# D3 antag = D3 dopamine receptor (human) antagonism | D3R cells, DiscoveRx beta-arrestin luminescence, antagonist mode; hits give low values | max response, negative = inhibition, % | 360,000 compounds, 2.5% hits; in the data active means max response below about -50%; further: on the % scale 0 is the no-effect control and ±100 the full control effect
#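 Cells plated overnight at 1500 cells/well, then exposed to library compounds with dopamine controls for 90 minutes at 37 degrees C. DiscoveRx reagent added for 30–60 minutes at room temperature; luminescence read, quantitative HTS format.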
# Active calls of the source: *; u = inconclusive; x = not tested or not shown. Hits are enriched below; roughly 6% of the tested compounds scored in any of these assays.
SMILES,DRD3 agonist,D1 ag,D1 antagonist,D1 PAM,D3 antag
Cc1nn(-c2ccc(N3CCCC3)nn2)c(C)c1CCC(=O)N1CCN(c2ccccc2F)CC1,1,-1,0,-3,x
Cc1cc(C)n(C(CC(=O)O)C(=O)O)n1 (configuration not stated),-2,0,-8,-8,18
COc1cc(CN2CCC(C(=O)NC(c3ccc(F)cc3)c3ncccc3C)CC2)cc(OC)c1 (configuration not stated),-20,x,x,x,0
CCc1ccccc1NC(=O)CN1C(=O)CCc2cc(S(=O)(=O)N3CCCCC3)ccc21,-13,0,18,1,x
Cc1ccc(S(=O)(=O)c2nc(-c3ccccc3)oc2NCCN2CCOCC2)cc1,-13,1,5,-4,-73*
CCc1ccc(-n2c(=O)c3sc4ccccc4c3n(CC(=O)NC3CCCCC3)c2=O)cc1,-4,0,-24,2,x
CSc1ccc(S(=O)(=O)NCC(=O)OCC(=O)N(C)Cc2ccccc2)cc1[N+](=O)[O-],-6,14,-23,-6,-24
COc1ccc(Cl)cc1C(=O)NNC(=S)NC(=O)c1cc(-c2ccc(Cl)cc2)nc2ccccc12,-5,10,-9,4,-61*
CCc1nc2c(OCC3CCCCC3)cccn2c1N(C)C(=O)c1ccc(OC)cc1,-18,x,x,x,u
COc1ccc(-c2nc(-c3ccccc3)nc(N3CCN(C)CC3)c2C#N)cc1,-12,x,x,x,-85*
O=C(Cc1ccccc1)N(Cc1cccnc1)c1nc2c(F)cc(F)cc2s1,1,4,x,-2,x
CCCCCOc1ccc(NC(=O)Cc2csc(C)n2)cc1,5,-1,7,-1,x
O=C(OCn1ncc(Cl)c(Cl)c1=O)c1cccc(C(F)(F)F)c1,-6,17,-36*,-9,-71*
COc1ccc(OC)c2c1CCC2=O,3,0,-65*,-8,-52*
COc1ccc(-c2noc(N3CCC(C(=O)NC(C)c4ccccc4)CC3)n2)cc1 (configuration not stated),1,2,-35*,-15,-22
CCCCN(C)Cc1cc(=O)oc2cc3c(cc12)CCCC3,-47,3,1,3,-91*
Clc1ccc(CN2CCc3c([nH]c4ccccc34)C2)cc1Cl,2,4,6,5,14
O=C(NCC(c1ccco1)N1CCCCC1)c1cc2c(s1)CCCC2 (configuration not stated),-24,-1,10,-3,-75*
COc1ccc(CN2CCC(C(=O)Nc3ccc(Oc4cccnc4)cc3)CC2)cc1,-8,23,-10,-5,-26
O=C(C1=C[C@@H](c2ccc(Br)cc2)C[C@@H](OCCCCO)O1)N1CCN(Cc2ccc3c(c2)OCO3)CC1,-4,24,-28,-2,2
O=C(CS(=O)Cc1ccco1)NC/C=C\COc1cc(CN2CCCCC2)ccn1 (configuration not stated),-13,x,x,x,x
O=C(Nc1ccc(O)c2c(=O)cc(-c3ccccc3Cl)oc12)c1ccc(Cl)c(Cl)c1,-28,1,3,-9,-83*
COc1ccc(NC(=O)Cc2ccc(NC(=O)N3CCCCc4ccccc43)cc2)c(OC)c1,7,0,12,-3,x
CNc1ncnc2c1ncn2[C@H]1CN(Cc2cccc3ccccc23)C[C@@H](CO)O1,111*,x,x,x,25
Brc1ccc(-c2nn3c(Cc4ccccc4)nnc3s2)o1,-4,2,0,-1,-4
SMILES,DRD3 agonist,D1 ag,D1 antagonist,D1 PAM,D3 antag
Cc1cc2c(s1)c1cnn(Cc3ccc(F)c(Cl)c3)c(=O)c1n2C,x,0,-11,-4,x
COC(=O)c1ccc(NC(=S)NCCc2ccccc2C)cc1,-8,23,-36*,-5,-24
CC(NC(=O)c1cccnc1)C(c1cccs1)N1CCN(C)CC1 (configuration not stated),3,3,-39*,x,24
COc1ccc(/C=N/NC(=O)c2nc(-c3ccccc3)n(-c3ccccc3)n2)c(O)c1,4,8,-61*,-8,-11
CC(C)(C)c1ccc(OCCCNCc2ccccc2)cc1,-25,61*,26,5,u
C=CCNC(=O)c1ccc(CN2CCC(Cc3ccccc3)CC2)cc1,-26,6,-58*,-12,u
CCOC(=O)C1=C(COC(=O)c2ncc(Cl)c(Cl)c2Cl)NC(=O)NC1C (configuration not stated),-2,-2,-49*,-4,13
CCOc1ccccc1CNC(=O)CN1C(=O)C2CCCCN2c2ccc(C(=O)N(C)C)cc21 (configuration not stated),8,0,-10,-4,x
CCn1ccc2cc(S(=O)(=O)N3CCCN(C(=O)Nc4ccc(C)cc4Cl)CC3)ccc21,-3,2,6,4,x
COCCNC(=O)C12CC3CC(C1)CC(c1ccccc1)(C3)C2,-7,1,0,-5,-16
COc1ccc(Nc2nc3ccccc3s2)cc1,-1,0,-38*,5,12
CCCCSc1nnc2n(-c3ccc(OC)cc3)c(=O)c3c4c(sc3n12)COC(C(C)C)C4 (configuration not stated),-3,0,1,-5,x
CN1CCN(C(=O)c2ccc3c(c2)N(C)C(=O)/C(=C/c2cccc(Cl)c2)S3)CC1,-15,22,-38*,-7,-17
COC(=O)c1c(-c2ccc(OC)cc2)sc2cc(OC)c(OC)cc12,19,x,x,x,84
Cc1n[nH]c(C)c1Sc1ccccc1N=Cc1cc(Cl)cc([N+](=O)[O-])c1O,-15,7,-12,3,-131*
C#Cc1ccc([C@@H]2C=C(C(=O)O)O[C@H](OCc3ccc(CO)cc3)C2)cc1,18,-3,-39*,-6,26
CC(=O)Nc1ccc(S(=O)(=O)Nc2cc(-c3cn4ccccc4n3)ccc2C)cc1,-3,-1,15,0,x
CCOc1ccc2nc(C)cc(Nc3ccccc3OCC)c2c1,-17,25,-49*,-1,x
Cc1ccccc1C(=O)Nc1ccc(OCc2cc(=O)n3ccccc3n2)cc1,-17,3,11,-2,x
CC1=C(C)C(=O)N(c2ccccn2)C1=O,7,1,6,3,-25
COc1ccc(CCNC(=O)c2cc3c(=O)n4cccc(C)c4nc3n2C)cc1,3,0,-1,-3,x
